Data on 40 molecules can be found in the supplement of paper PMC8975748.

Structures can show the parent of a compound that is named as a salt.

This experiment concerns Saccharomyces cerevisiae BY4741 SeMeCo community. Description: z-score of subpopulation abundance vs DMSO median, subpopulation auxotrophic for HL; higher = larger share of this subpopulation than in DMSO controls. The note with it: 10 µM; 24 h; SM minimal medium; subpopulation (auxotrophy): HL. Here is the method: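 Fluorescent four-plasmid SeMeCo (self-establishing metabolically cooperating S. cerevisiae BY4741 community; plasmids pH-mRuby2, pL-mWasabi, pU-eCFP, pM-TagRFP657) was grown 24 h in minimal SM medium with each Selleck FDA-approved drug at 10 µM in 384-well plates. Cells were fixed and imaged by high-content confocal microscopy. For each auxotrophic subpopulation (and the prototroph), a z-score gives the deviation from the DMSO vehicle-control population median.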
As to `Cc1cc(C(C#N)c2ccc(Cl)cc2)c(Cl)cc1NC(=O)c1cc(I)cc(I)c1O` (stereo not given) [Closantel], the “z-score of subpopulation abundance” value was 0.7.

With `CCN1CC2(OC(=O)c3ccccc3NC(C)=O)CCC(OC)C34C1C(CC23)C1(O)CC(OC)C2CC4C1(O)C2OC` (stereo not given) [Lappaconitine], the “z-score of subpopulation abundance” value is -0.26.

In the case of `CC[C@@H](C(N)=O)N1CCCC1=O` [Levetiracetam], the “z-score of subpopulation abundance” value is -1.01.

As for `COc1ccc2c3c([nH]c2c1)C(C)=NCC3` [Harmaline], the “z-score of subpopulation abundance” value worked out at 1.95.

As to `O=C(O[C@H]1C[N+]2(CCCOc3ccccc3)CCC1CC2)C(O)(c1cccs1)c1cccs1` [Aclidinium Bromide], the “z-score of subpopulation abundance” value was -1.16.

`CN(C)C(=O)Oc1ccc[n+](C)c1` [Pyridostigmine Bromide]: the “z-score of subpopulation abundance” value amounted to 0.3.

`C[CH2][Hg][S]c1ccccc1C(=O)[O-].[Na+]` [Thimerosal]: the “z-score of subpopulation abundance” value amounted to 11.9.

Consider `C[C@H]1O[C@H](O[C@H]2[C@H](O)[C@@H](O)[C@@H](O)[C@H](O)[C@@H]2O)[C@@H](N)C[C@@H]1NC(=N)C(=O)O` [Kasugamycin hydrochloride], for which the “z-score of subpopulation abundance” value was -0.07.

Take `COc1ccc(C=O)cc1` [p-Anisaldehyde]: the “z-score of subpopulation abundance” value was -0.29.

As to `COc1ccc2c(c1)[C@]13CCCC[C@@H]1[C@H](C2)N(C)CC3` [Dextromethorphan hydrobromide hydrate], the “z-score of subpopulation abundance” value was -0.33.

`C#C[C@]1(O)C=C[C@H]2[C@@H]3CCC4=CC(=O)CC[C@@H]4[C@H]3CC[C@@]21CC` [Gestodene]: the “z-score of subpopulation abundance” value was 0.13.

As for `C=CCN1C[C@H](C(=O)N(CCCN(C)C)C(=O)NCC)C[C@@H]2c3cccc4[nH]cc(c34)C[C@H]21` [Cabergoline], the “z-score of subpopulation abundance” value was -0.49.

With `CN(C)[C@@H]1C(=O)C(C(N)=O)=C(O)[C@@]2(O)C(=O)C3=C(O)c4c(O)cccc4[C@@](C)(O)[C@H]3C[C@@H]12` [Tetracycline HCl], the “z-score of subpopulation abundance” value came out at 0.29.

With `C[N+]12CCC(CC1)C(OC(=O)C(O)(c1ccccc1)c1ccccc1)C2` (stereo not given) [Clidinium Bromide], the “z-score of subpopulation abundance” value was -0.33.

For `N#Cc1nn(-c2c(Cl)cc(C(F)(F)F)cc2Cl)c(N)c1[S+]([O-])C(F)(F)F` (stereo not given) [Fipronil], the “z-score of subpopulation abundance” value worked out at 0.71.

Regarding `CN1[C@@H]2CC[C@H]1C[C@@H](OC(=O)[C@H](CO)c1ccccc1)C2` [Hyoscyamine], the “z-score of subpopulation abundance” value is -0.72.

On to `CN1[C@@H]2C[C@@H](OC(=O)[C@H](CO)c3ccccc3)C[C@H]1[C@@H]1O[C@@H]12` [Scopolamine HBr trihydrate], for which the “z-score of subpopulation abundance” value was -0.72.

For the molecule `C=C[C@H]1CN2CC[C@H]1C[C@H]2[C@H](O)c1ccnc2ccccc12` [Cinchonidine], the “z-score of subpopulation abundance” value is -0.64.

`CC(C)=CCOc1c2occc2cc2ccc(=O)oc12` [Imperatorin]: the “z-score of subpopulation abundance” value was 0.34.

`COc1ccc2[nH]cc(CCN)c2c1` [5-Methoxytryptamine]: the “z-score of subpopulation abundance” value was -0.31.

Take `CCOC(=O)Nc1ccc(NCc2ccc(F)cc2)cc1N` [Retigabine 2HCl]: the “z-score of subpopulation abundance” value was determined as 1.24.

For `CN1c2ccccc2C(NCCCCCCC(=O)O)c2ccc(Cl)cc2S1(=O)=O` (stereo not given) [Tianeptine sodium], the “z-score of subpopulation abundance” value was -0.07.

For `O=c1cccc2n1C[C@@H]1CNC[C@H]2C1` [Cytisine], the “z-score of subpopulation abundance” value was -0.4.

As to `C[N+](C)(C)CCCCCCCCCC[N+](C)(C)C` [Decamethonium Bromide], the “z-score of subpopulation abundance” value was -0.3.

Regarding `CN(C)[C@@H]1C(=O)C(C(N)=O)=C(O)[C@@]2(O)C(=O)C3=C(O)c4c(O)cccc4[C@@](C)(O)[C@H]3[C@H](O)[C@@H]12` [Oxytetracycline (Terramycin)], the “z-score of subpopulation abundance” value amounted to 0.77.

Take `O=C(O[C@H]1C[C@H]2CC[C@@H](C1)[N+]21CCCC1)C(O)(c1ccccc1)c1ccccc1` [Trospium chloride]: the “z-score of subpopulation abundance” value is -0.4.

For the molecule `CN1[C@@H]2CC[C@H]1C[C@@H](OC(=O)C(CO)c1ccccc1)C2` (stereo not given in full) [Atropine sulfate monohydrate], the “z-score of subpopulation abundance” value is -0.69.

As to `Oc1cccc2cccnc12` [8-Hydroxyquinoline], the “z-score of subpopulation abundance” value came out at 0.63.

Regarding `Nc1ccncc1` [4-Aminopyridine], the “z-score of subpopulation abundance” value came out at 0.38.

Turning to `CN(C)C(=O)Oc1cccc([N+](C)(C)C)c1` [Neostigmine Bromide], the “z-score of subpopulation abundance” value is -0.44.

For the molecule `NCC(O)c1ccc(O)cc1` (racemic) [(+,-)-Octopamine HCl], the “z-score of subpopulation abundance” value was -1.17.

Consider `CCCN1C[C@H](CSC)C[C@@H]2c3cccc4[nH]cc(c34)C[C@H]21` [Pergolide Mesylate], for which the “z-score of subpopulation abundance” value is -0.35.

For `CCN(C)C(=O)Oc1cccc([C@H](C)N(C)C)c1` [Rivastigmine Tartrate], the “z-score of subpopulation abundance” value turned out to be 0.04.

On to `Oc1cc(Cl)ccc1Oc1ccc(Cl)cc1Cl` [Triclosan], for which the “z-score of subpopulation abundance” value was -0.78.

As to `CC(NC(C)(C)C)C(=O)c1cccc(Cl)c1` (stereo not given) [Amfebutamone (Bupropion) HCl], the “z-score of subpopulation abundance” value is 0.03.

Turning to `CC[C@H]1CN2CC[C@]3(C(=O)Nc4ccccc43)[C@@H]2C[C@@H]1/C(=C\OC)C(=O)OC` [Rhynchophylline], the “z-score of subpopulation abundance” value was found to be 0.04.

Consider `CN(C)[C@@H]1C(=O)C(C(N)=O)=C(O)[C@@]2(O)C(=O)C3=C(O)c4c(O)cccc4[C@@](C)(O)[C@H]3[C@H](O)[C@@H]12` [Oxytetracycline Dihydrate], for which the “z-score of subpopulation abundance” value came to 0.03.

As for `CNC1CC(N)C(O)C(OC2OC(CO)C(O)C3OC4(OC(C(N)CO)C(O)C(O)C4O)OC23)C1O` (stereo not given) [Hygromycin B], the “z-score of subpopulation abundance” value is -0.22.

In the case of `CN[C@@H]1[C@@H](O)[C@@H](O[C@@H]2[C@@H](O)[C@H](O[C@H]3O[C@H](CN)CC[C@H]3N)[C@@H](N)C[C@H]2N)OC[C@]1(C)O.CN[C@@H]1[C@@H](O)[C@@H](O[C@@H]2[C@@H](O)[C@H](O[C@H]3O[C@H]([C@@H](C)N)CC[C@H]3N)[C@@H](N)C[C@H]2N)OC[C@]1(C)O.CN[C@@H]1[C@@H](O)[C@@H](O[C@@H]2[C@@H](O)[C@H](O[C@H]3O[C@H]([C@@H](C)NC)CC[C@H]3N)[C@@H](N)C[C@H]2N)OC[C@]1(C)O` [Gentamicin Sulfate], the “z-score of subpopulation abundance” value was -1.11.

As for `C=C(C)[C@H]1Cc2c(ccc3c2O[C@@H]2COc4cc(OC)c(OC)cc4[C@@H]2C3=O)O1` [Rotenone (Barbasco)], the “z-score of subpopulation abundance” value turned out to be 0.53.
